Assay [1] in a line: Human pregnane X receptor (PXR) small molecule agonists, qHTS cell viability counter screen (AID 1346977). Note: nearly all actives have a fitted effect of over 50% in size. The method in brief:
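HepG2 cells stably carrying the PXR-Luc reporter are cultured with 5% charcoal-stripped FBS and treated with compounds for 24hr. CellTiter-Fluor is added at 23hr and fluorescence is read after 1hr.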

A short description of assay [2]: Caspase-3/7 induction in HepG2 cells by small molecules, qHTS assay (AID 1346978). Note: nearly all actives have a fitted effect of over 15% in size. The method in brief:
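Caspase-3/7 induction was measured by Caspase-Glo 3/7 luminescence (30 min, room temperature) after a 17 hr compound exposure of wild-type HepG2 cells seeded at 2,000 per well and pre-incubated 5 hr.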
(In general: In qHTS, concentration-response curves come from the screen itself.)

A short description of assay [3]: Caspase-3/7 induction in CHO-K1 cells by small molecules, qHTS cell viability counter screen (AID 1346979). Note: nearly all actives have a fitted effect of over 35% in size. A digest of the protocol: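 Seeding: 1,500 CHO-K1 cells/well. Rest: 5hr, 37C. Treatment: compounds in DMSO, 16hr. Read: CellTiter-Fluor, 1hr, fluorescence.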
The nature of assay [4]: Caspase-3/7 induction in CHO-K1 cells by small molecules, qHTS assay (AID 1346980). Note: nearly all actives have a fitted effect of over 15% in size. A digest of the protocol:
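Luminescent Caspase-Glo 3/7 read (30min, room temperature) quantified apoptosis induction. Cells were wild-type CHO-K1, treated with compound for 17hr at 37 C and 5% CO2.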

The nature of assay [5]: Caspase-3/7 induction in HepG2 cells by small molecules, qHTS cell viability counter screen (AID 1346981). Note: series mostly up to about 92 µM; nearly all actives have a fitted effect of over 30% in size. The method in brief:
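After a 5-hr attachment period at 37 C and 5% CO2, wild-type HepG2 cells received compounds in DMSO. Sixteen hours later CellTiter-Fluor was dispensed and the fluorescent signal quantified after a further hour.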

Assay [6] deals with Nuclear receptor subfamily 1 group I member 2 (Homo sapiens) (UniProt O75469). The experiment in a line: Human pregnane X receptor (PXR) small molecule agonists, qHTS assay (AID 1346982). Note: nearly all actives have a fitted effect of over 35% in size. Note: potency is the fitted concentration of half-maximal effect. The method in brief:
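Tox21 qHTS; PXR-Luc HepG2; compounds pinned from DMSO; 24 hr, 37 C; ONE-Glo luciferase detection, 30 min room temperature.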

Assay [7] addresses Cytochrome P450 2C19 (Homo sapiens) (UniProt P33261). The experiment in a line: Cytochrome P450 Family 2 Subfamily C Member 19 (CYP2C19) small molecule antagonists: luciferase reporter qHTS assay (AID 1671197). Note: nearly all actives have a fitted effect of over 65% in size. Note: potency is the fitted concentration of half-maximal effect. The method in brief: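 Light output is proportional to CYP2C19 activity: proluciferin substrate is converted to luciferin, then detected by a luciferin detection reagent that also stops the 1 h, 37C NADPH-driven reaction. Ketoconazole serves as positive control.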
(In general: In a reporter assay the amount or activity of a reporter protein is the signal.)

Assay [8] has as its target Cytochrome P450 2C9 (Homo sapiens) (UniProt P11712). Description: Cytochrome P450 Family 2 Subfamily C Member 9 (CYP2C9) small molecule antagonists: luciferase reporter qHTS assay (AID 1671198). Note: nearly all actives have a fitted effect of over 50% in size. Note: potency is the fitted concentration of half-maximal effect. The method in brief:
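Enzyme-substrate mix preincubated with compound 10 min at room temperature; reaction started with NADPH regeneration solution, 1 h 37C. Luminescent luciferin product read after 20 min detection reagent.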

In assay [9] the target is Cytochrome P450 1A2 (Homo sapiens) (UniProt P05177). Description: Cytochrome P450 Family 1 Subfamily A Member 2 (CYP1A2) small molecule antagonists: luciferase reporter qHTS assay (AID 1671199). Note: nearly all actives have a fitted effect of over 50% in size. Note: potency is the fitted concentration of half-maximal effect. A digest of the protocol: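 Room-temperature CYP1A2 reaction with proluciferin substrate: compounds added from DMSO, 10 min preincubation, NADPH regeneration for 1 h. Luciferin detection reagent then added; luminescence recorded as RLU.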
Chain of Cytochrome P450 1A2 (Homo sapiens) (P05177 whole entry, looked up): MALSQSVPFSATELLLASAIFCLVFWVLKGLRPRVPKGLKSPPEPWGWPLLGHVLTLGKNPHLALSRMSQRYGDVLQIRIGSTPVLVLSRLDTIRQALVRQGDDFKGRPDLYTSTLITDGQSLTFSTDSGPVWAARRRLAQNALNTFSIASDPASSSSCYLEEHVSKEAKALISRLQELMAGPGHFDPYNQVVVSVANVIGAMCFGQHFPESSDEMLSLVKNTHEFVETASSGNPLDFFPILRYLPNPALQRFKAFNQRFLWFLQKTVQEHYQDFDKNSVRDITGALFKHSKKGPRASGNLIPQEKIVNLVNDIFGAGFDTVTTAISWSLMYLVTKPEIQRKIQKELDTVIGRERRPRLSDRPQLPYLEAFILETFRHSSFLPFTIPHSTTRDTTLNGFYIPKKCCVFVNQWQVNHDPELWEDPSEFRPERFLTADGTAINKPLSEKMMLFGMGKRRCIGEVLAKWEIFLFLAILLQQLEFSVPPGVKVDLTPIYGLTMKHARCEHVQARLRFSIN

Assay [10] addresses Voltage-gated inwardly rectifying potassium channel KCNH2 (Homo sapiens) (UniProt Q12809). Description: Human Ether-a-go-go-Related Gene (hERG) channel small molecule antagonists: fluorescence cell-based qHTS assay (AID 1671200).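 Note: hERG-expressing U2OS cells given a thallium stimulus after FluxOR II dye loading; series mostly up to about 77 µM; nearly all actives have a fitted effect of over 50% in size.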 The method in brief:
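First, 1000 cells per well are seeded and cultured overnight at 37 C. Next, FluxOR II dye is loaded for 1 h at room temperature, protected from light. After 10 more minutes, stimulus is added and fluorescence is read.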

Assay [11] has as its target Cytochrome P450 3A4 (Homo sapiens) (UniProt P08684). The experiment in a line: Cytochrome P450 Family 3 Subfamily A Member 4 (CYP3A4) small molecule antagonists: luciferase reporter qHTS assay (AID 1671201). A digest of the protocol: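 Enzyme and proluciferin substrate are mixed with test chemicals for 10 min, then NADPH regeneration system drives turnover for 1 h at room temperature. A detection reagent halts the reaction; luminescence after 20 min gives relative activity.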

For assay [12], the target named is Cytochrome P450 2D6 (Homo sapiens) (UniProt P10635). Description: Cytochrome P450 Family 2 Subfamily D Member 6 (CYP2D6) small molecule antagonists: luciferase reporter qHTS assay (AID 1671196). The method in brief: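 Room-temperature luminescent CYP2D6 activity assay: compound preincubated 10 min with enzyme–substrate mix, NADPH-initiated reaction 1 h, detection reagent 20 min before reading.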
Chain of Cytochrome P450 2D6 (Homo sapiens) (P10635 whole entry, looked up): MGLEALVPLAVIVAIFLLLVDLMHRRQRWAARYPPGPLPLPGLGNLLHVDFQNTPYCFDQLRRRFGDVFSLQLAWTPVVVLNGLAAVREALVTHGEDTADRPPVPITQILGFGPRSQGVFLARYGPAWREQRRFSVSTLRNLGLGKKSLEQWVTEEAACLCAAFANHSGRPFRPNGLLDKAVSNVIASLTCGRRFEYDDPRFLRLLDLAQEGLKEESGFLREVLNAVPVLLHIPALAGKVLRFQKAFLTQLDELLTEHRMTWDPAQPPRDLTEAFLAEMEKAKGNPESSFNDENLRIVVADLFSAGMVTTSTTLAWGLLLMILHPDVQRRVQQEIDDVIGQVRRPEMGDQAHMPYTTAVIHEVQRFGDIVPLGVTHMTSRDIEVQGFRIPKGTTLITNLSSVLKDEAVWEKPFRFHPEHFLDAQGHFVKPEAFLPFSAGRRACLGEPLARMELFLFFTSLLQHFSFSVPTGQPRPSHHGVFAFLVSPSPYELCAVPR

In assay [13] the target is Nuclear receptor subfamily 1 group I member 2 (Rattus norvegicus) (UniProt Q9R1A7). Description: Rat pregnane X receptor (rPXR) activation by small molecules, qHTS assay (AID 1346983). Note: nearly all actives have a fitted effect of over 20% in size. To be noted: rPXR luciferase reporter cells, One-Glo luminescence, 24 h; max activation: hits give high values. The method in brief: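 Luminescent readout (One-Glo luciferase, 30 min room temperature) followed 24 hr compound treatment at 37 C of rPXR cells plated 2,000 per well and preincubated 5hr; qHTS format with compounds delivered in DMSO.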
Chain of Nuclear receptor subfamily 1 group I member 2 (Rattus norvegicus) (Q9R1A7 whole entry, looked up): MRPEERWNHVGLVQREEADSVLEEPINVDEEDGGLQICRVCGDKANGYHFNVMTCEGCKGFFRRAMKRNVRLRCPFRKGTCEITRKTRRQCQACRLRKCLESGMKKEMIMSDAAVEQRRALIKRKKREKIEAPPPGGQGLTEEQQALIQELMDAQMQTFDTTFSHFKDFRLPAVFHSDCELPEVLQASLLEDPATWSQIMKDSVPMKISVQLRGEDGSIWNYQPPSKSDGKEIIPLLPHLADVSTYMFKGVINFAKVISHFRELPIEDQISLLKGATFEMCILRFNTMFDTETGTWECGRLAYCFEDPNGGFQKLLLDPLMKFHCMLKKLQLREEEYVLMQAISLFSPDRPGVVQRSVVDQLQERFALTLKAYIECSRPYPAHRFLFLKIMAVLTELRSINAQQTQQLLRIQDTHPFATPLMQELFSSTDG

Assay [14] deals with Nuclear receptor subfamily 1 group I member 2 (Homo sapiens) (UniProt O75469). The experiment in a line: CYP3A4 induction through human pregnane X receptor (PXR) by small molecules, qHTS assay (AID 1346984). Note: nearly all actives have a fitted effect of over 40% in size. A digest of the protocol:
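Cells (DPX-2; HepG2 with PXR element plus CYP3A4-promoter luciferase) settled 5hr, then were treated 24hr at 37C. A 3hr, 3uM-final Luciferin-IPA step preceded luminescence measurement with One-Glo.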

Assay [15] has the same target. The experiment in a line: Human pregnane X receptor (PXR) activation by small molecules, qHTS assay (AID 1346985). Note: nearly all actives have a fitted effect of over 40% in size. The method in brief:
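DPX-2 cells (HepG2 co-transfected with a PXR response element and a CYP3A4-promoter luciferase construct) were seeded at 2,000 per well, rested 5 hr at 37C, then exposed to DMSO-dissolved compounds for 24 hr. Activation was read as luciferase luminescence.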

Values without a mark were called inactive. Records with an inconclusive call do not appear. Activity calls are given as the source filed them. Calls come from the whole dose curve; as a rule, active = well fitted curve in the direction sought with a large enough effect in the repeat runs; inconclusive = weak or mixed curves; inactive = no such curve, though single readings can be large; an effect the other way counts as inactive or inconclusive.
% is set by controls: 0 for no effect and ±100 for the full control effect.

Chain of Voltage-gated inwardly rectifying potassium channel KCNH2 (Homo sapiens) (Q12809 whole entry, looked up): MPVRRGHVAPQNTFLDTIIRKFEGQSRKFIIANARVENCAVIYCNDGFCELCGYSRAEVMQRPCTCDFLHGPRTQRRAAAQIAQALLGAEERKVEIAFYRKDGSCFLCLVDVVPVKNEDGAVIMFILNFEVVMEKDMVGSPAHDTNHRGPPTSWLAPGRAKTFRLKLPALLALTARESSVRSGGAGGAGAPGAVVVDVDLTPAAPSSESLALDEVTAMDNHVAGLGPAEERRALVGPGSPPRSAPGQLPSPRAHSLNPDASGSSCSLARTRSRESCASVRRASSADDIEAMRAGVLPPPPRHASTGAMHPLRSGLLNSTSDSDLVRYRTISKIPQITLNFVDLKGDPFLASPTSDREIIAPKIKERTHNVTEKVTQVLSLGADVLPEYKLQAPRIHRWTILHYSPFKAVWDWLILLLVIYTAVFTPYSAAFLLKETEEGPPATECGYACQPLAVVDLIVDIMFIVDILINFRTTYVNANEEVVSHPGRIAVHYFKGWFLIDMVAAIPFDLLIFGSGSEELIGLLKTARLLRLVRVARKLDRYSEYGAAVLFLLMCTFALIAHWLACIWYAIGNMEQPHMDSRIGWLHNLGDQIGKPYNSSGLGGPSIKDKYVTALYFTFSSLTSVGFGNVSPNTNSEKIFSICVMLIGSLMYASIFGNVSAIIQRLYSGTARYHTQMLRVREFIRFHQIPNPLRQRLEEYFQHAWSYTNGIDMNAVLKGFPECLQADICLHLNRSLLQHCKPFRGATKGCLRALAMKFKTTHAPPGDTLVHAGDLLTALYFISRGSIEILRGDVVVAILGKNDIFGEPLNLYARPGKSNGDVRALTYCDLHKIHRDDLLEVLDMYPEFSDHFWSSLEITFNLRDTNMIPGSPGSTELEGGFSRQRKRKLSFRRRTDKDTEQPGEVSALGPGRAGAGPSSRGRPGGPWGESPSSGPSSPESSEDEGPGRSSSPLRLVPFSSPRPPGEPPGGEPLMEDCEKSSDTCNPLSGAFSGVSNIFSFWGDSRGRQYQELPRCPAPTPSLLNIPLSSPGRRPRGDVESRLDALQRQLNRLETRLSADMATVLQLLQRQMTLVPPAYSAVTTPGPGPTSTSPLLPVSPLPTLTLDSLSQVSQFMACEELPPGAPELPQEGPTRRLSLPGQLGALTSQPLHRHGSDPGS
Chain of Cytochrome P450 3A4 (Homo sapiens) (P08684 whole entry, looked up): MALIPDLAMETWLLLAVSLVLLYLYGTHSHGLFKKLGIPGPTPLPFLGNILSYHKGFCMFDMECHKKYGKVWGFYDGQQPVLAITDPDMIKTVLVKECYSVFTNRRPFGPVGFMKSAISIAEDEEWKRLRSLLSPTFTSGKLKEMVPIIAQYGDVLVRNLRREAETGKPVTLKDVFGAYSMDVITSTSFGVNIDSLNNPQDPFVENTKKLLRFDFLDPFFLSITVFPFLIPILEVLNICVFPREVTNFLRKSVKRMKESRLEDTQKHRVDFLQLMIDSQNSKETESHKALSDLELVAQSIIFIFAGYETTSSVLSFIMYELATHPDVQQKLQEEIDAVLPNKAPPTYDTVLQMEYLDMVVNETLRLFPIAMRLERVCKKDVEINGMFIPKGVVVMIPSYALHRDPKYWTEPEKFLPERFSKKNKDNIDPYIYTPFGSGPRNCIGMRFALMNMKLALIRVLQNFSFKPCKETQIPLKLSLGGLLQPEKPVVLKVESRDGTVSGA
Chain of Cytochrome P450 2C19 (Homo sapiens) (P33261 whole entry, looked up): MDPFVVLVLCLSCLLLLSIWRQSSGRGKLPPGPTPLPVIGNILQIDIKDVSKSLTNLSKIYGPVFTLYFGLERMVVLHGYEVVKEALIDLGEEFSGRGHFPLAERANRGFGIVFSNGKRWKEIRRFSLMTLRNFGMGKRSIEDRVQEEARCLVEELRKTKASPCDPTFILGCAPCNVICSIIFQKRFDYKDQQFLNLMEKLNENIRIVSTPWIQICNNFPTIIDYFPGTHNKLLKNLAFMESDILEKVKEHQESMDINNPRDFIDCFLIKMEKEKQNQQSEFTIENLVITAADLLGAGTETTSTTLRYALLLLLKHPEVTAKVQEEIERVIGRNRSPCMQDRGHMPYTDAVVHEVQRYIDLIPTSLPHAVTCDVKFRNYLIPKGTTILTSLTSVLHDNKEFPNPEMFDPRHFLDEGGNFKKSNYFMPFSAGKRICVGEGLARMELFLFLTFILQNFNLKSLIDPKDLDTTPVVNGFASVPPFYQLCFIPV
Chain of Nuclear receptor subfamily 1 group I member 2 (Homo sapiens) (O75469 whole entry, looked up): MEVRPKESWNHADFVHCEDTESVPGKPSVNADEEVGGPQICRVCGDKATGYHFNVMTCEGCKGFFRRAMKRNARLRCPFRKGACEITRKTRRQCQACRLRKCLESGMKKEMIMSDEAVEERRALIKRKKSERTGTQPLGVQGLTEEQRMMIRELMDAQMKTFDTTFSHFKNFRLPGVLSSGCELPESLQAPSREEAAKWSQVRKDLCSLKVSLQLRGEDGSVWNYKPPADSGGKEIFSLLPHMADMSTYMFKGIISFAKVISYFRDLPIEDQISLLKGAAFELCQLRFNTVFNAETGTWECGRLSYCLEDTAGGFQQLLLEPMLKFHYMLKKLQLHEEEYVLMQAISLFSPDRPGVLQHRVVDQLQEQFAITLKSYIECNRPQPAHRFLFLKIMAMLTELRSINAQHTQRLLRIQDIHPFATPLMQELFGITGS
Chain of Cytochrome P450 2C9 (Homo sapiens) (P11712 whole entry, looked up): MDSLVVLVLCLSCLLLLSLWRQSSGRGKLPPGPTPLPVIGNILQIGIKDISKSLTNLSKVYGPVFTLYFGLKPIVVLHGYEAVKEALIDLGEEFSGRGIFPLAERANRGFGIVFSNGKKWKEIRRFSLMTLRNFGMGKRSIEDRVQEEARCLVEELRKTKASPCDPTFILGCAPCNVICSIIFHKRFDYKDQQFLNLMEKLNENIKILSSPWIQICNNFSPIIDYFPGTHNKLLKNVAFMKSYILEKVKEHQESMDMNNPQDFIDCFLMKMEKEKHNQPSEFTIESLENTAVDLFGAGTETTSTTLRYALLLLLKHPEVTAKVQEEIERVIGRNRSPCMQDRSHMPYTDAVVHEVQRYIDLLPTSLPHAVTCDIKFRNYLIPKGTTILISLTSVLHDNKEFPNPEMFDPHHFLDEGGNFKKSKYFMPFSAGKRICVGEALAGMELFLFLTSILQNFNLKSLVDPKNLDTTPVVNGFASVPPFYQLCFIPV

As for `O=C(O)CCCC[P+](c1ccccc1)(c1ccccc1)c1ccccc1`, the Potency entry in [1], in assay [3], in [5], in assay [6], in assay [7] and in [8] was “inactive” throughout. Besides, the Potency result in assay [9], in assay [10] and in [11] was “inactive” throughout. The outcome in assay [2] and in [4] was inactive.

Consider `CC(C)=CCC/C(C)=C/C#N`, for which the Potency entry in assay [1], in assay [3], in [5], in [6], in [12] and in assay [8] was “inactive” each time. Also, the Potency entry in assay [10] and in assay [11] was “inactive” throughout. For the same molecule, the outcome in [2] and in assay [4] was inactive.

Consider `O=[N+]([O-])c1cncn1CCN1CCOCC1`, for which the Potency entry in [1], in assay [3], in assay [5], in [12], in [7] and in [8] was “inactive” in each case. Besides, the Potency entry in assay [9] and in [10] was “inactive” each time. Besides, the call in assay [2] and in assay [4] was inactive.

For the molecule `C=CC(=O)OCCCl`, the Potency entry in assay [1], in assay [3], in [5], in [6], in assay [8] and in assay [10] was “inactive” in each case. The Potency result in assay [11] is “inactive”. Further, the result in assay [2] and in assay [4] was inactive. Also, the Potency in assay [7] was 81.5 µM (active); in assay [9] it was 40.8 µM (active).

For the molecule `NC(N)=NCCN1CCCCCCC1`, the values for the activity change, negative = cytotoxicity in assay [1], in assay [3] and in [5] were -0.749% [at 0.349 µM], -1.24% [at 0.349 µM] and -1.53% [at 0.349 µM], respectively. Moreover, in assay [2], the caspase activation was -1.67% [at 0.349 µM]. In addition, the caspase-3/7 activation in [4] was -0.223% [at 0.349 µM]. In addition, the max activation in assay [13] is -2.81%.

For the molecule `Cc1cccc(C)c1NC(=O)CC12CCCN1CCC2`, the Potency entry in [1], in assay [3], in [5], in [14], in assay [15] and in [7] was “inactive” in each case. In addition, the Potency entry in [8], in [9] and in [11] was “inactive” each time. Further, the call in assay [2] and in [4] was inactive. In addition, the max activation in [13] is 6.3%.

In the case of `CCCC(=O)O[C@]1(C(=O)CC)CC[C@H]2[C@@H]3CCC4=CC(=O)CC[C@]4(C)[C@H]3[C@@H](O)C[C@@]21C`, the Potency entry in assay [1], in assay [3], in [5], in [9] and in assay [10] was “inactive” throughout. The molecule was called inactive in assay [2] and in assay [4]. The Potency is 3.76 µM (active) in assay [6] and 15.5 µM (active) in [8].

Consider `CC(=O)C1CCCCC1=O` (centres undefined), for which the Potency entry in assay [1], in [3], in assay [5], in assay [6], in [12] and in assay [9] was “inactive” in each case. The Potency entry in assay [10] is “inactive”. Besides, the call in assay [2] and in assay [4] was inactive.

With `Cc1ccnc(NS(=O)(=O)c2ccc(N)cc2)n1`, the Potency result in assay [1], in assay [3], in assay [5], in assay [14], in assay [15] and in [12] was “inactive” in each case. The Potency result in [7], in assay [8], in [9], in [10] and in [11] was “inactive” each time. For the same molecule, the outcome in [2] and in assay [4] was inactive. The max activation in [13] was -0.793%.

With `CO/N=C(\C(=O)N[C@@H]1C(=O)N2C(C(=O)O)=C(CSc3nc(=O)c(O)nn3C)CS[C@H]12)c1csc(N)n1`, the Potency result in assay [1], in assay [3], in [5], in [14], in [15] and in assay [7] was “inactive” throughout. In addition, the Potency result in assay [9], in assay [10] and in assay [11] was “inactive” in each case. Besides, the molecule was called inactive in assay [2] and in [4]. Besides, in [13], the max activation is -3.34%.
